About 79,000 compounds went through this panel and 15% of them were active in at least one assay; those are over-represented in the sample as a whole. Active and inactive are the calls of the source. No stated cut-off is given here; in the data, active means growth inhibition above about 70%; inactive means the rest.
Tests used:
[1] = NCI Yeast Anticancer Drug Screen. Data for the rad50 strain (AID 155);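 further: 0% = growth of vehicle-only cultures of the same strain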; conditions: S. cerevisiae rad50 strain growth inhibition, hits give high values
Summary of the method: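 Inhibition values express reduced yeast growth in compound-treated cultures relative to vehicle-treated controls.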

[2] = NCI Yeast Anticancer Drug Screen. Data for the mec2-1 strain (AID 157); conditions: S. cerevisiae mec2-1 strain, hits give high values
Summary of the method: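 Each compound was tested on mec2-1 yeast, a strain altered in DNA damage repair or cell cycle control. Growth inhibition is reported relative to vehicle.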

[3] = NCI Yeast Anticancer Drug Screen. Data for the sgs1 mgt1 strain (AID 161);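 further: 0% = growth of cultures given vehicle only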; conditions: S. cerevisiae sgs1 mgt1 strain, hits give high values
Summary of the method: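 Inhibition of yeast growth, normalised to vehicle-treated controls, is reported for a strain bearing genetic alterations in DNA damage repair.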

[4] = NCI Yeast Anticancer Drug Screen. Data for the cln2 rad14 strain (AID 165);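 further: 0% = growth equal to vehicle treated cultures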; conditions: S. cerevisiae cln2 rad14 strain, hits give high values
Summary of the method: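 Test compounds were added to cln2 rad14 yeast cultures; inhibition of growth was then determined by comparison with vehicle treatment.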

[5] = NCI Yeast Anticancer Drug Screen. Data for the bub3 strain (AID 167); conditions: S. cerevisiae bub3 mutant strain, hits give high values
Summary of the method: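 Steps: expose the mutant yeast strain to compound; grow alongside vehicle-treated cultures; measure growth; express inhibition against the vehicle cultures.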

[6] = NCI Yeast Anticancer Drug Screen. Data for the mlh1 rad18 strain (AID 175); conditions: S. cerevisiae mlh1 rad18 strain growth inhibition, hits give high values
Summary of the method: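 Inhibition values reflect reduced growth of mutant yeast versus vehicle-treated controls following compound exposure; the mutations affect DNA damage repair.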

[7] = at 5.0 µM (retest, dose inferred, filed as 0.5)
[8] = at 50.0 µM (retest, dose inferred, filed as 5.0)

Measured: growth inhibition

CCCCN(CCO)CCNc1ccc(C)c2sc3ccccc3c(=O)c12
inactive: [1]; [7] 17% | [2]; [7] 14% | [3]; [7] 29% | [4]; [7] 17% | [5]; [7] 24% | [6]; [7] 22%
active: [1]; [8] 99% | [1]; at 50.0 µM 99.7% | [2]; [8] 99% | [2]; at 50.0 µM 99.8% | [3]; [8] 100% | [3]; at 50.0 µM 99.6% | [4]; [8] 99% | [4]; at 50.0 µM 99.7% | [5]; [8] 99% | [5]; at 50.0 µM 99.6% | [6]; [8] 99% | [6]; at 50.0 µM 95.5%

CN(Cc1cnc2nc(N)nc(N)c2n1)c1ccc(C(=O)NC(CCC(=O)O)C(=O)O)cc1C(F)(F)F (stereo not given)
active: [1]; [8] 76% | [1]; at 50.0 µM 72.7% | [2]; [8] 98% | [5]; at 50.0 µM 75.5% | [6]; [8] 86%
inactive: [1]; [7] -2% | [2]; [7] 61% | [2]; at 50.0 µM 50% | [3]; [7] -12% | [3]; [8] 62% | [3]; at 50.0 µM 67.5% | [4]; [7] -16% | [4]; [8] 5% | [4]; at 50.0 µM 29% | [5]; [7] -19% | [5]; [8] 65% | [6]; [7] 0% | [6]; at 50.0 µM 56.9%

CC(C)c1ccc2c(c1)CCC1C(C)(C(=O)O)CCCC21C (stereo not given)
inactive: [1]; [7] 11% | [2]; [7] 8% | [3]; [7] 16% | [3]; [8] -15% | [4]; [7] 8% | [5]; [7] -9% | [6]; [7] 16%
active: [1]; [8] 97% | [1]; at 50.0 µM 95.1% | [2]; [8] 97% | [2]; at 50.0 µM 98.3% | [3]; at 50.0 µM 98% | [4]; [8] 98% | [4]; at 50.0 µM 96.9% | [5]; [8] 97% | [5]; at 50.0 µM 97.8% | [6]; [8] 97% | [6]; at 50.0 µM 97.5%

CCC(C)(C)c1cc(Br)c(NS(=O)(=O)c2ccc(NC(C)=O)cc2)c(Br)c1
inactive: [1]; [7] 5% | [1]; at 50.0 µM -6.75% | [2]; [7] 13% | [2]; [8] 65% | [2]; at 50.0 µM 8.05% | [3]; [7] -9% | [3]; [8] 35% | [3]; at 50.0 µM -0.45% | [4]; [7] 9% | [4]; at 50.0 µM 6.85% | [5]; [7] -3% | [5]; [8] 62% | [5]; at 50.0 µM 6.5% | [6]; [7] 8% | [6]; [8] 42% | [6]; at 50.0 µM 20.5%
active: [1]; [8] 80% | [4]; [8] 78%

O=[N+]([O-])c1ccc(O)c(C2CCCCC2)c1
inactive: [2]; [7] 67% | [3]; [7] 62% | [4]; [7] 64%
active: [1]; [7] 72% | [1]; [8] 98% | [1]; at 50.0 µM 99.5% | [2]; [8] 99% | [2]; at 50.0 µM 99.2% | [3]; [8] 99% | [3]; at 50.0 µM 99.7% | [4]; [8] 99% | [4]; at 50.0 µM 99.5% | [5]; [7] 79% | [5]; [8] 98% | [5]; at 50.0 µM 100% | [6]; [7] 87% | [6]; [8] 99% | [6]; at 50.0 µM 99%

Cc1ccc(C)c(C(=O)CCN)c1
active: [4]; at 50.0 µM 84.8%
inactive: [1]; [7] -2% | [1]; [8] 5% | [1]; at 50.0 µM 3.45% | [2]; [7] 1% | [2]; [8] 1% | [2]; at 50.0 µM -10.7% | [3]; [7] 0% | [3]; [8] -2% | [3]; at 50.0 µM 0.3% | [4]; [7] 6% | [4]; [8] 2% | [5]; [7] 7% | [5]; [8] 8% | [5]; at 50.0 µM -5.3% | [6]; [7] 2% | [6]; [8] 6% | [6]; at 50.0 µM 3.55%

O=C1C(Cl)=C(Cl)C(=C2C(Cl)=C(Cl)C(=O)C(Cl)=C2Cl)C(Cl)=C1Cl
active: [1]; [7] 98% | [1]; [8] 99% | [1]; at 50.0 µM 99.5% | [2]; [7] 97% | [2]; [8] 100% | [2]; at 50.0 µM 99.6% | [3]; [7] 91% | [3]; [8] 99% | [3]; at 50.0 µM 99.5% | [4]; [7] 99% | [4]; [8] 99% | [4]; at 50.0 µM 99% | [5]; [7] 79% | [5]; [8] 98% | [5]; at 50.0 µM 99.5% | [6]; [7] 97% | [6]; [8] 99% | [6]; at 50.0 µM 99.4%

CCOC(=O)c1cnc2cc3cccccc3n2c1=O
inactive: [1]; [7] 4% | [1]; [8] 62% | [2]; [7] -1% | [2]; [8] 41% | [2]; at 50.0 µM 42.5% | [3]; [7] 13% | [3]; [8] 65% | [4]; [7] -2% | [4]; [8] 44% | [4]; at 50.0 µM 54.9% | [5]; [7] -2% | [5]; [8] 67% | [5]; at 50.0 µM 31.6% | [6]; [7] -1%
active: [1]; at 50.0 µM 71.7% | [3]; at 50.0 µM 76.5% | [6]; [8] 86% | [6]; at 50.0 µM 93.3%

CCOC(CCCl)OCC
active: [4]; at 50.0 µM 89.2%
inactive: [1]; [7] 0% | [1]; [8] 2% | [1]; at 50.0 µM 7.35% | [2]; [7] 0% | [2]; [8] 4% | [2]; at 50.0 µM 5.7% | [3]; [7] -1% | [3]; [8] 1% | [3]; at 50.0 µM -2.9% | [4]; [7] 0% | [4]; [8] -5% | [5]; [7] 1% | [5]; [8] -3% | [5]; at 50.0 µM 2.35% | [6]; [7] 0% | [6]; [8] 3% | [6]; at 50.0 µM 13.3%

COc1cccc(C2c3cc4c(cc3OC(O)C2C)OCO4)c1O (stereo not given)
inactive: [1]; [7] -10% | [1]; [8] 8% | [1]; at 50.0 µM 13.6% | [2]; [7] -5% | [2]; [8] 23% | [2]; at 50.0 µM 11.5% | [3]; [7] 1% | [3]; [8] 24% | [3]; at 50.0 µM -6.55% | [4]; [7] 7% | [4]; [8] 4% | [4]; at 50.0 µM 12.6% | [5]; [7] -4% | [5]; [8] 27% | [5]; at 50.0 µM 34.1% | [6]; [7] -7% | [6]; [8] 30% | [6]; at 50.0 µM 58%

From PubChem BioAssay (NCI)
